Results reported in PubChem BioAssay (EPA / NIEHS).
“And” between values parts separate entries of the source, which are not always exact repeats. Identical values can stand only once. Inconclusive results are not listed. Some compounds were tested as several samples or in several runs, with calls that do not always agree. The source made the active and inactive calls. Rule for the calls, unless noted: active = hit-call score of the fitted dose curve at least 0.9, where 1 is the maximum; inactive = score below 0.9.

Key:
[1] = BSK_3C_VCAM1: BioMAP Diversity Plus: 3C Assay for Vascular cell adhesion molecule 1 (VCAM1) Biomarker Activity (AID 2282999); conditions: BioMAP 3C HUVEC, VCAM1 ELISA, cytokine-stimulated; actives raise or lower the signal
Summary of the method: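 Human umbilical vein endothelial cells (3C system), biomarker read by ELISA 24 h after dosing; bidirectional fit against DMSO baseline. Cytotoxicity tracked by SRB total-protein staining in parallel cultures at biomarker time.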

[2] = BSK_4H_Eotaxin3: BioMAP Diversity Plus: 4H Assay for Eotaxin 3 Biomarker Activity (AID 2283000); conditions: primary human endothelial cells (HUVEC); actives raise or lower the signal
Summary of the method: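 Eotaxin-3 (CCL26) levels were measured by ELISA in HUVEC primary cultures 24 h post-dosing. Gain or loss of signal was fitted in both directions, with DMSO serving as baseline and negative control.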

[3] = biological target: human Peroxisome Proliferator-activated Receptor alpha (PPARa), PPARA (gene 5465) (UniProt Q07869); assay: ATG_PPARa_TRANS: Attagene TRANS-FACTORIAL HepG2 Assay for human Peroxisome Proliferator-activated Receptor alpha (PPARa) (AID 2283001; active = hit-call score of the fitted dose curve at least 0.9, where 1 is the maximum)
Summary of the method: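 HepG2 cells transiently transfected with multiplexed GAL4-UAS reporters driven by exogenous chimeric NR-Gal4 proteins; reporter mRNA measured after 24 h dosing. Read-out by RT-PCR, 6-FAM labelling, HpaI digestion and capillary electrophoresis; gain of signal versus DMSO.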

[4] = read-out: Intercellular Adhesion Molecule 1 (ICAM1), ICAM1 (gene 3383); assay: BSK_3C_ICAM1: BioMAP Diversity Plus: 3C Assay for Intercellular Adhesion Molecule 1 (ICAM1) Biomarker Activity (AID 2283003); conditions: primary human endothelial cells (HUVEC); actives raise or lower the signal
Summary of the method: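 HUVEC primary cells stimulated under 3C conditions; ICAM1 measured by ELISA 24 h after compound dosing. Curves fitted bidirectionally against the DMSO baseline. Overt cytotoxicity checked by SRB staining of parallel cultures.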

[5] = BSK_3C_Proliferation: Cell Proliferation Assessment in the BioMAP Diversity Plus: 3C Assay (AID 2283006); conditions: primary human endothelial cells (HUVEC);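 for AC50: potency may reflect either rise or fall in cell number versus DMSO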
Summary of the method: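 Subconfluent HUVEC (3C system) cultured with chemical; relative cell number read at 48 h by sulforhodamine B total-protein staining (0.1% SRB after 10% TCA fixation, 560 nm). Bidirectional fit relative to DMSO.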

[6] = biological target: Nuclear receptor subfamily 1 group I member 2 (Homo sapiens) (UniProt O75469); assay: ATG_PXR_TRANS: Attagene TRANS-FACTORIAL HepG2 Assay for human Pregnane X Receptor (PXR) (AID 2283008; active = hit-call score of the fitted dose curve at least 0.9, where 1 is the maximum)
Summary of the method: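 Measures mRNA induction of a GAL4-UAS-driven reporter in human HepG2 cells transiently expressing PXR fused to Gal4, following 24 h treatment. DMSO served as negative control and baseline.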

[7] = biological target: human RAR-related Orphan Receptor gamma (RORg), RORC (gene 6097) (UniProt P51449); assay: ATG_RORg_TRANS: Attagene TRANS-FACTORIAL HepG2 Assay for human RAR-related Orphan Receptor gamma (RORg) (AID 2283011; active = hit-call score of the fitted dose curve at least 0.9, where 1 is the maximum)
Summary of the method: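 HepG2 cells transiently transfected with GAL4-UAS reporter units and chimeric RORg-Gal4 construct; after 24 h chemical exposure, reporter mRNA measured by RT-PCR with fluorescent capillary electrophoresis, gain of signal fitted against DMSO.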

[8] = biological target: human Retinoid X Receptor beta (RXRb), RXRB (gene 6257) (UniProt P28702); assay: ATG_RXRb_TRANS: Attagene TRANS-FACTORIAL HepG2 Assay for human Retinoid X Receptor beta (RXRb) (AID 2283013; active = hit-call score of the fitted dose curve at least 0.9, where 1 is the maximum)
Summary of the method: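 HepG2 cells were transiently transfected with multiplexed GAL4-UAS reporters and a chimeric RXRb-Gal4 construct, then exposed for 24 h. Reporter mRNA was quantified by RT-PCR, FAM labeling, HpaI digestion and capillary electrophoresis; gain of signal was scored against DMSO.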

[9] = read-out: E-selectin (Homo sapiens) (UniProt P16581); assay: BSK_3C_Eselectin: BioMAP Diversity Plus: 3C Assay for Eselectin Biomarker Activity (AID 2283015); conditions: primary human endothelial cells (HUVEC); actives raise or lower the signal
Summary of the method: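 Primary human umbilical vein endothelial cells (3C system), read 24 h after compound addition; E-selectin measured by ELISA. Bidirectional curve fitting against DMSO baseline; cytotoxicity by parallel SRB total-protein staining.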

[10] = read-out: Interleukin-1 alpha (IL1a), IL1A (gene 3552); assay: BSK_BE3C_IL1a: BioMAP Diversity Plus: BE3C Assay for Interleukin-1 alpha (IL1a) Biomarker Activity (AID 2283016); conditions: primary human bronchial epithelial cells; actives raise or lower the signal
Summary of the method: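 Human primary bronchial epithelial cells, 24 h chemical exposure; IL-1a quantified by ELISA, fitted bidirectionally against DMSO. Cytotoxicity assessed in parallel by SRB total-protein staining at the time of measurement.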

[11] = read-out: Monocyte Chemoattractant Protein-1 (MCP1), CCL2 (gene 6347); assay: BSK_3C_MCP1: BioMAP Diversity Plus: 3C Assay for Monocyte Chemoattractant Protein-1 (MCP1) Biomarker Activity (AID 2283017); conditions: primary human endothelial cells (HUVEC); actives raise or lower the signal
Summary of the method: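 Human umbilical vein endothelial cells (3C system) exposed to chemicals for 24 h; MCP-1 quantified by ELISA against the DMSO baseline with bidirectional fitting, and parallel SRB staining used to assess cytotoxicity.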

[12] = read-out: Monocyte Chemoattractant Protein-1 (MCP1), CCL2 (gene 6347); assay: BSK_4H_MCP1: BioMAP Diversity Plus: 4H Assay for Monocyte Chemoattractant Protein-1 (MCP1) Biomarker Activity (AID 2283018); conditions: primary human endothelial cells (HUVEC); actives raise or lower the signal
Summary of the method: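 Human umbilical vein endothelial cells (4H system) exposed to chemicals for 24 h in 96-well format. MCP-1 measured by ELISA; bidirectional fitting against DMSO, with SRB total-protein staining in parallel cultures for cytotoxicity.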

[13] = biological target: human Retinoic Acid Receptor gamma (RARg), RARG (gene 5916) (UniProt P13631); assay: ATG_RARg_TRANS: Attagene TRANS-FACTORIAL HepG2 Assay for human Retinoic Acid Receptor gamma (RARg) (AID 2283009; active = hit-call score of the fitted dose curve at least 0.9, where 1 is the maximum)
Summary of the method: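 HepG2 transiently transfected with GAL4-UAS reporter units and chimeric NR-Gal4 constructs; 24 h compound exposure. Reporter mRNA quantified by RT-PCR, FAM labeling, HpaI digestion and capillary electrophoresis; gain-of-signal versus DMSO.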

[14] = biological target: human Peroxisome Proliferator-activated Receptor delta (PPARd), PPARD (gene 5467) (UniProt Q03181); assay: ATG_PPARd_TRANS: Attagene TRANS-FACTORIAL HepG2 Assay for human Peroxisome Proliferator-activated Receptor delta (PPARd) (AID 2283002; active = hit-call score of the fitted dose curve at least 0.9, where 1 is the maximum)
Summary of the method: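 HepG2 cells transiently transfected with GAL4-UAS multiplexed reporter units driven by exogenous chimeric NR-GAL4 proteins; 24 h compound exposure. Reporter mRNA measured by RT-PCR, 6-FAM primer extension, HpaI digestion and capillary electrophoresis; gain of signal fitted relative to DMSO.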

[15] = biological target: human Retinoic Acid Receptor beta (RARb), RARB (gene 5915) (UniProt P10826); assay: ATG_RARb_TRANS: Attagene TRANS-FACTORIAL HepG2 Assay for human Retinoic Acid Receptor beta (AID 2283004; active = hit-call score of the fitted dose curve at least 0.9, where 1 is the maximum)
Summary of the method: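 HepG2 cells were transiently transfected with GAL4-UAS reporter units that report activity of exogenous chimeric NR-Gal4 proteins, then exposed to compound for 24 h. Reporter mRNA was quantified by RT-PCR with capillary electrophoresis fluorescence, as gain of signal over DMSO.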

[16] = biological target: Retinoic acid receptor alpha (Homo sapiens) (UniProt P10276); assay: ATG_RARa_TRANS: Attagene TRANS-FACTORIAL HepG2 Assay for human Retinoic Acid Receptor alpha (RARa) (AID 2283005; active = hit-call score of the fitted dose curve at least 0.9, where 1 is the maximum)
Summary of the method: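 HepG2 transiently transfected with multiplex GAL4-UAS reporter units including a human RARa–GAL4 chimera; 24 h compound exposure. Reporter mRNA quantified by RT-PCR, 6-FAM labeling and capillary electrophoresis; gain of signal versus DMSO.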

[17] = biological target: Peroxisome proliferator-activated receptor gamma (Homo sapiens) (UniProt P37231); assay: ATG_PPARg_TRANS: Attagene TRANS-FACTORIAL HepG2 Assay for human Peroxisome Proliferator-activated Receptor-gamma (PPARg) (AID 2283007; active = hit-call score of the fitted dose curve at least 0.9, where 1 is the maximum)
Summary of the method: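 Twenty-four hours after chemical dosing of transiently transfected HepG2 cells, isolated RNA was converted to cDNA, reporter sequences amplified and 6-FAM-labelled, then HpaI-digested and analysed by capillary electrophoresis. Signal increase against DMSO was fitted.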

[18] = biological target: human Thyroid Receptor alpha (THRa1), THRA (gene 7067) (UniProt P10827); assay: ATG_THRa1_TRANS: Attagene TRANS-FACTORIAL HepG2 Assay for human Thyroid Receptor alpha (THRa1) (AID 2283014; active = hit-call score of the fitted dose curve at least 0.9, where 1 is the maximum)
Summary of the method: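 HepG2 cells transiently transfected with chimeric NR-Gal4 and GAL4-UAS reporter units, dosed 24 h. Reporter mRNA quantified by RT-PCR, fluorescent labeling, HpaI digestion and capillary electrophoresis; gain-of-signal fit versus DMSO.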

[19] = biological target: human RAR-related Orphan Receptor beta (RORb), RORB (gene 6096) (UniProt Q92753); assay: ATG_RORb_TRANS: Attagene TRANS-FACTORIAL HepG2 Assay for human RAR-related Orphan Receptor beta (RORb) (AID 2283010; active = hit-call score of the fitted dose curve at least 0.9, where 1 is the maximum)
Summary of the method: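 HepG2 cells transiently transfected with GAL4-UAS reporter units expressing chimeric NR-Gal4 protein; reporter mRNA measured 24 h after dosing by RT-PCR, 6-FAM labelling and capillary electrophoresis. Gain-of-signal fitted relative to DMSO baseline.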

Measured: AC50

human RAR-related Orphan Receptor gamma (RORg), RORC (gene 6097), sequence (P51449 whole entry, looked up, the tested form may be a part): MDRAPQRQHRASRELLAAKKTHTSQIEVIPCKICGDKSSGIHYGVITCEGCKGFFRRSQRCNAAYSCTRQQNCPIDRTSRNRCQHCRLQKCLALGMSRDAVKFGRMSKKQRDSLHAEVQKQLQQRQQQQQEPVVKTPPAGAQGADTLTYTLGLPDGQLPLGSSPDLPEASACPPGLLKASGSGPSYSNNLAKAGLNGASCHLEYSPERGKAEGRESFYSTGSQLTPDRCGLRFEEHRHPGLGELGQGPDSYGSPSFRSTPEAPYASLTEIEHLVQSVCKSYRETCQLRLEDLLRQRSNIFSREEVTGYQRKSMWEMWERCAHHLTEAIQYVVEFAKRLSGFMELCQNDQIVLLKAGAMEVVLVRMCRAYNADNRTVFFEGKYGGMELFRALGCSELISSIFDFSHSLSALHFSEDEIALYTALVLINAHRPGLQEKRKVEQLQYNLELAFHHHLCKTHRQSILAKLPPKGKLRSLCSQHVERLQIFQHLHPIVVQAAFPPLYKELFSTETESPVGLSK
Peroxisome proliferator-activated receptor gamma (Homo sapiens), sequence (P37231 whole entry, looked up): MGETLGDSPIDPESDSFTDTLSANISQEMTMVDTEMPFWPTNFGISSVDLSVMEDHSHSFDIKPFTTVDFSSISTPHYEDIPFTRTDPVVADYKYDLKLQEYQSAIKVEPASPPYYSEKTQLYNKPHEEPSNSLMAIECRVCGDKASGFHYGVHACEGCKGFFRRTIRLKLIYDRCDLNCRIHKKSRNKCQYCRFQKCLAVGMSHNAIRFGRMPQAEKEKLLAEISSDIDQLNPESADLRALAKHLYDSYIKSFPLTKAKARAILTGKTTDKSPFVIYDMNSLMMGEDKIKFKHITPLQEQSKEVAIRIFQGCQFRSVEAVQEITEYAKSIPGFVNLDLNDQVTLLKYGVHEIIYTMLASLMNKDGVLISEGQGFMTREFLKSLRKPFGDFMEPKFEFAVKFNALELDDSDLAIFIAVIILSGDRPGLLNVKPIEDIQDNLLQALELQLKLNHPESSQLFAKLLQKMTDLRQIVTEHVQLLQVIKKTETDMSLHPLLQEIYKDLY
human Thyroid Receptor alpha (THRa1), THRA (gene 7067), sequence (P10827 whole entry, looked up, the tested form may be a part): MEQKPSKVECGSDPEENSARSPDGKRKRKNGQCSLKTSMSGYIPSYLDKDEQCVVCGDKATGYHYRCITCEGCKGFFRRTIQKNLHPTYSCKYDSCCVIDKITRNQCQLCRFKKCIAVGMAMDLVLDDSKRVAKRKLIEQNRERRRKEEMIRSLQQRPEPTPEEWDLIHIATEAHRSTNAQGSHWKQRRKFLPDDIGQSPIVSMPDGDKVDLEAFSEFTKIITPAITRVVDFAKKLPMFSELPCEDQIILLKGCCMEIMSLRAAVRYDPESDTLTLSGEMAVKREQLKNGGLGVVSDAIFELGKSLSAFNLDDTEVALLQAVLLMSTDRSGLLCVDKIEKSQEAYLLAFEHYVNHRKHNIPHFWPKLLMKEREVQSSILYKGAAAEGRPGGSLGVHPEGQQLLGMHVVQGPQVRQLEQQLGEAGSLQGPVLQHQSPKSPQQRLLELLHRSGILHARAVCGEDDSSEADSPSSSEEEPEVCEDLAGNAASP
human Peroxisome Proliferator-activated Receptor alpha (PPARa), PPARA (gene 5465), sequence (Q07869 whole entry, looked up, the tested form may be a part): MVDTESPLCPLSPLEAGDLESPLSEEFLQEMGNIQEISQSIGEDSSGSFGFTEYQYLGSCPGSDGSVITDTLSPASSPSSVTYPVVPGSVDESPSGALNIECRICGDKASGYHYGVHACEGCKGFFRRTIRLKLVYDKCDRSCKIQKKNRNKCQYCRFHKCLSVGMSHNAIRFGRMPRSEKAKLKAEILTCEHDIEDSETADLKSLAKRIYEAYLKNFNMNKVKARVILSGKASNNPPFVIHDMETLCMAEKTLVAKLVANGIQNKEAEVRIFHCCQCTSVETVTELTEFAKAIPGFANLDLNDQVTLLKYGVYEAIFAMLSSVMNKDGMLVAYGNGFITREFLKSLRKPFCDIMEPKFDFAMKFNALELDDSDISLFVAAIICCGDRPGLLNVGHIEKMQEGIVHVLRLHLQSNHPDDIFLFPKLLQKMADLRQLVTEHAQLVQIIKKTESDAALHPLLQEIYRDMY
E-selectin (Homo sapiens), sequence (P16581 whole entry, looked up): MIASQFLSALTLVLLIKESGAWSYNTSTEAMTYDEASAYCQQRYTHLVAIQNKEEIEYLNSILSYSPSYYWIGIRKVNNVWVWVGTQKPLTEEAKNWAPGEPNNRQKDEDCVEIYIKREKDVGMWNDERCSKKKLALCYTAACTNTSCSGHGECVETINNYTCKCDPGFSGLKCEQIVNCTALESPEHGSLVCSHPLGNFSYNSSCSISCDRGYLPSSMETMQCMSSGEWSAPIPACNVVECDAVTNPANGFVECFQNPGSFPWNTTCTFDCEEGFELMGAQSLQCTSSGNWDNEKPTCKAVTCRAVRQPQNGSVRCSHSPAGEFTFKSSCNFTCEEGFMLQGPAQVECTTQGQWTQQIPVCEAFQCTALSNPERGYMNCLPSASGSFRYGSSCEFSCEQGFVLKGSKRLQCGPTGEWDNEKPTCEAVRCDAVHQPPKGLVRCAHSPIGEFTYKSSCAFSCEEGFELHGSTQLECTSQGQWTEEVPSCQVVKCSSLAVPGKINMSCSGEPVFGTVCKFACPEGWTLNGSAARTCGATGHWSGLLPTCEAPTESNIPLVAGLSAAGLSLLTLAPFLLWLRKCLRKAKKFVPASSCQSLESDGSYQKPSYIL
human Retinoic Acid Receptor beta (RARb), RARB (gene 5915), sequence (P10826 whole entry, looked up, the tested form may be a part): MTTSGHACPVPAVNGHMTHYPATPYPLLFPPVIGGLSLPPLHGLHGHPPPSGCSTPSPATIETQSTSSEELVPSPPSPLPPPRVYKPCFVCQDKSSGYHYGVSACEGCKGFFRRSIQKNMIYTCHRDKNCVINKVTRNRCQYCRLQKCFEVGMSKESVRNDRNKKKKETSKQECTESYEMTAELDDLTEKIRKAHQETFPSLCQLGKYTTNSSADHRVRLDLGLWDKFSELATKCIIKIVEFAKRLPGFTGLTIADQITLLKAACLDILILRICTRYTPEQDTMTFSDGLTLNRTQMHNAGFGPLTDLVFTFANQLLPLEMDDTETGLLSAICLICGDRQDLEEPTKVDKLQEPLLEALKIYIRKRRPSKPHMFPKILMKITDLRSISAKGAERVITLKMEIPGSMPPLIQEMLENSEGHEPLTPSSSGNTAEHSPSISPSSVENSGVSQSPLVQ
human Retinoic Acid Receptor gamma (RARg), RARG (gene 5916), sequence (P13631 whole entry, looked up, the tested form may be a part): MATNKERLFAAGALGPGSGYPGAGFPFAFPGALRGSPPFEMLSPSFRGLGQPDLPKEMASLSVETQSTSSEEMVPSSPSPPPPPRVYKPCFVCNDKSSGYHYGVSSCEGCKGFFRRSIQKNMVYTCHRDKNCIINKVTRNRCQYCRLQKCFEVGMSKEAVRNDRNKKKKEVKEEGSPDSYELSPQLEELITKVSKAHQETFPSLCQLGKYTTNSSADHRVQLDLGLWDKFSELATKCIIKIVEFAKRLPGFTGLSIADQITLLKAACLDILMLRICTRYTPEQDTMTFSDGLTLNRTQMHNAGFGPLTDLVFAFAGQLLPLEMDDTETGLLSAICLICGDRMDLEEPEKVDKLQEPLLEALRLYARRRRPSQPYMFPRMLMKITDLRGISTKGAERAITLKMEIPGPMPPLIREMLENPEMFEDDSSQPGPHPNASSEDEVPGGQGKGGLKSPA
human Retinoid X Receptor beta (RXRb), RXRB (gene 6257), sequence (P28702 whole entry, looked up, the tested form may be a part): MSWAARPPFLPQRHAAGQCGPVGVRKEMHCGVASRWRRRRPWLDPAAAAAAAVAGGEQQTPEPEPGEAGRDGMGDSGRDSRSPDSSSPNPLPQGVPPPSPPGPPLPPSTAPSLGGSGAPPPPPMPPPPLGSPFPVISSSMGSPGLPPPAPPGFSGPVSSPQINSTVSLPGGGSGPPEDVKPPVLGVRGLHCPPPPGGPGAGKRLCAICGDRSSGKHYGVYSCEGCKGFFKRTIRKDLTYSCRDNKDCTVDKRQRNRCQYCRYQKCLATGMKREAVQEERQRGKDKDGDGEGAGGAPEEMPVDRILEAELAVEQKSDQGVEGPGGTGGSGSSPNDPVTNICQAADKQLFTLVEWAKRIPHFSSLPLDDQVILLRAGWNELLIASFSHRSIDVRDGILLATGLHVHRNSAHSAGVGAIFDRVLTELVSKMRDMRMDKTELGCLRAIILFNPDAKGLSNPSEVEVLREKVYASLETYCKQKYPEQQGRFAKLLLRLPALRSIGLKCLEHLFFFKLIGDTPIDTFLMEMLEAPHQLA
Retinoic acid receptor alpha (Homo sapiens), sequence (P10276 whole entry, looked up, the tested form may be a part): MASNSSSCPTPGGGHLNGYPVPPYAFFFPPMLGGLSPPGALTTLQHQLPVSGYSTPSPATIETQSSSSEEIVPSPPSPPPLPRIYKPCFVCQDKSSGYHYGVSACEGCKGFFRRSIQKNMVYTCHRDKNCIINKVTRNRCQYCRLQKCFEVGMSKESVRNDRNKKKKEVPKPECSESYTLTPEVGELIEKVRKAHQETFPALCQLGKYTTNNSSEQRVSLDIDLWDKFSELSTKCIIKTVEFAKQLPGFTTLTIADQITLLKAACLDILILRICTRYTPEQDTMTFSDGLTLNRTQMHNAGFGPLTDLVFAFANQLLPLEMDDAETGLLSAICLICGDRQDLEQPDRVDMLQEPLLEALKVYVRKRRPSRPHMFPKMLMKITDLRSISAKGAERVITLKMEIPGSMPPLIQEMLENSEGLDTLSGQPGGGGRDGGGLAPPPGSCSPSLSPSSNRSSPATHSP
human Peroxisome Proliferator-activated Receptor delta (PPARd), PPARD (gene 5467), sequence (Q03181 whole entry, looked up, the tested form may be a part): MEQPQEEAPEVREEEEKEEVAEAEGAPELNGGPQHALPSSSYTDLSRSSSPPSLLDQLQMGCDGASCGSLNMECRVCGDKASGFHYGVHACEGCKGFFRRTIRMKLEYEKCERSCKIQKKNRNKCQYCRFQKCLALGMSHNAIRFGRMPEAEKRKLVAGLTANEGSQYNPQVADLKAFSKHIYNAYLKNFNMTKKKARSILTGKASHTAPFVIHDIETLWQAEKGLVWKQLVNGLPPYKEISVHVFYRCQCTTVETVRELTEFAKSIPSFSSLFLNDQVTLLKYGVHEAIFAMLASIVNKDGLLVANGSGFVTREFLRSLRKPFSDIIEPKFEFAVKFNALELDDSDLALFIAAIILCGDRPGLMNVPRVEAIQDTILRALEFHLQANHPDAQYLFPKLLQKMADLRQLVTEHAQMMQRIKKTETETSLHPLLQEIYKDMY

CC(C)C(=O)OCC(C)(C)C(OC(=O)C(C)C)C(C)C (stereo not drawn)
active: [5] 31.6 µM | [6] 0.483 µM
not listed: [13] | [14] | [15] | [16] | [17] | [18] | [19]
inactive: all other assays above

CCCN(CCC)N=O
inactive: [1] | [2] | [4] | [5] | [13] | [7] | [9] | [10] | [11] | [12]

Cc1ccccc1[N+](=O)[O-]
inactive: [1] | [2] | [3] | [4] | [5] | [9] | [10] | [11] | [12]

c1cc2ccc3cccc4ccc(c1)c2c34
active: [8] 41.4 µM
not listed: [3] | [7] | [19]
inactive: all other assays above

CCSC(=O)N(CC)C1CCCCC1
not listed: [3] | [7] | [13] | [14] | [15] | [16] | [18] | [19]
inactive: all other assays above

Cc1cccc([N+](=O)[O-])c1
not listed: [3] | [6] | [7] | [14] | [16] | [17] | [18] | [19]
inactive: all other assays above

C1CC2OC2CC1C1CO1 (stereo not drawn)
inactive: [1] | [2] | [4] | [5] | [7] | [9] | [10] | [11] | [12]

CCOP(=S)(OCC)SCSC(C)(C)C
active: [5] 29.3 µM | [6] 3.49 µM and 2.9 µM | [8] 25.7 µM and 24.6 µM
not listed: [3] | [7] | [13] | [15] | [16] | [19]
inactive: all other assays above

CC(C)(O)C(=O)Nc1ccc([N+](=O)[O-])c(C(F)(F)F)c1
inactive: [1] | [2] | [3] | [4] | [5] | [6] | [13] | [19] | [7] | [8] | [18] | [9] | [10] | [11] | [12]
active: [6] 21.2 µM | [8] 22.8 µM and 28.1 µM and 15.6 µM

O=S(=O)(O)C(F)(F)C(F)(F)C(F)(F)C(F)(F)C(F)(F)C(F)(F)F
active: [17] 32.5 µM and 79.5 µM and 61.7 µM
not listed: [3] | [13] | [15] | [16] | [18]
inactive: all other assays above

CCC(=O)O[C@H]1CC[C@H]2[C@@H]3CCC4=CC(=O)CC[C@]4(C)[C@H]3CC[C@]12C
active: [1] 35.6 µM | [2] 36 µM | [4] 35.8 µM | [5] 23 µM | [6] 27.8 µM | [9] 32.6 µM | [11] 29 µM | [12] 31.8 µM
inactive: [14] | [15] | [16] | [17] | [6] | [13] | [7] | [8] | [18] | [10]

ClC1=C(Cl)[C@]2(Cl)[C@@H]3[C@@H](Cl)[C@H]4O[C@H]4[C@@H]3C1(Cl)C2(Cl)Cl
active: [5] 11.2 µM | [6] 4.39 µM
not listed: [3] | [7] | [15] | [17] | [18] | [19]
inactive: all other assays above
